The record followed here is PubChem BioAssay (NCATS).

The target of test [1] is Calcium and integrin-binding protein 1 (Homo sapiens) (UniProt Q99828). The test is described as follows: Primary qHTS for Identification of Calcium Integrin Binding Protein 1 (CIB1) Competitor (AID 1508620).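 Further: GST tagged CIB1 binding a fluorescein labelled alphaIIb integrin peptide tracer; top concentration of the series differs between compounds.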 The procedure, abridged: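 CIB1-GST (1 uM final) and compound incubated 15 min at room temperature before adding FITC-alphaIIb peptide tracer (100 nM final). Competition for binding read by fluorescence polarization (ex 480, em 540) after another 15 min at room temperature.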
For orientation: In qHTS, concentration-response curves come from the screen itself.

The target of test [2] is Cytochrome P450 2D6 (Homo sapiens) (UniProt P10635). The test is described as follows: Cytochrome P450 family 2 subfamily D member 6 (CYP2D6) small molecule antagonists: luciferase biochemical (cell-free) qHTS assay (AID 1645840; active means well fitted curve in the direction sought with a large enough effect in the repeat runs; an effect the other way counts as inactive or inconclusive; further: nearly all actives have a fitted effect of over 55% in size; further: potency means the concentration at half of the fitted maximal effect; on activity change, negative = inhibition: series mostly up to about 57 µM). An outline of the steps: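 P450-Glo luminescent screen: recombinant CYP2D6 enzyme–proluciferin substrate mix preincubated with compound 10 min at room temperature, then NADPH regeneration added for 1 h at room temperature. Detection reagent added for 20 min; luciferin light read as relative luminescence units.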

Test [3] has as its target Cytochrome P450 2C9 (Homo sapiens) (UniProt P11712). The test is described as follows: Cytochrome P450 family 2 subfamily C member 9 (CYP2C9) small molecule antagonists: luciferase biochemical (cell-free) qHTS assay (AID 1645842; active means well fitted curve in the direction sought with a large enough effect in the repeat runs; an effect the other way counts as inactive or inconclusive; further: nearly all actives have a fitted effect of over 55% in size; further: potency means the concentration at half of the fitted maximal effect; on activity change, negative = inhibition: series mostly up to about 57 µM). An outline of the steps: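 Luminescence, after 20 min with luciferin detection reagent, reflected CYP2C9 turnover during a 1 h NADPH-driven reaction at 37C. Enzyme-substrate mix contained 0.4% bovine serum albumin and was preincubated with compound 10 min at room temperature.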

Test [4] can be described thus: Primary qHTS for inhibitors of nuclear receptor binding SET domain protein 2 (NSD2) in an isogenic RCH-ACV NSD2 p.E1099K mutant (9B) (AID 1645876). Further: nearly all actives have a fitted effect of over 70% in size.
Test [5] is described as follows: Primary qHTS for inhibitors of nuclear receptor binding SET domain protein 2 (NSD2) in an RCH-ACV wild type WT cells (2C) (AID 1645877). Further: nearly all actives have a fitted effect of over 70% in size.

Results filed as inconclusive are left out. Unmarked numbers belong to inactive results. Active and inactive are the calls of the source. Unless noted, the call rests on the fitted dose curve; in most records, active means well fitted curve in the direction sought with a large enough effect; inconclusive means small, poorly fitted or top-dose-only effect, or another doubt; inactive means no such curve, though single readings can be large; an effect the other way counts as inactive or inconclusive.
On the % scale 0 is the no-effect control and ±100 the full control effect.

Calcium and integrin-binding protein 1 (Homo sapiens), sequence (Q99828 whole entry, looked up): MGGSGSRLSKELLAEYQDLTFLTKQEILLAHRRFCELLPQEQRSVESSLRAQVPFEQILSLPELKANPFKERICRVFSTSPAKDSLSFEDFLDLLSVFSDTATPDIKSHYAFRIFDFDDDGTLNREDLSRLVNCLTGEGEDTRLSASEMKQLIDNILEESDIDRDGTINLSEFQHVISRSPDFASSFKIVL
Cytochrome P450 2D6 (Homo sapiens), sequence (P10635 whole entry, looked up): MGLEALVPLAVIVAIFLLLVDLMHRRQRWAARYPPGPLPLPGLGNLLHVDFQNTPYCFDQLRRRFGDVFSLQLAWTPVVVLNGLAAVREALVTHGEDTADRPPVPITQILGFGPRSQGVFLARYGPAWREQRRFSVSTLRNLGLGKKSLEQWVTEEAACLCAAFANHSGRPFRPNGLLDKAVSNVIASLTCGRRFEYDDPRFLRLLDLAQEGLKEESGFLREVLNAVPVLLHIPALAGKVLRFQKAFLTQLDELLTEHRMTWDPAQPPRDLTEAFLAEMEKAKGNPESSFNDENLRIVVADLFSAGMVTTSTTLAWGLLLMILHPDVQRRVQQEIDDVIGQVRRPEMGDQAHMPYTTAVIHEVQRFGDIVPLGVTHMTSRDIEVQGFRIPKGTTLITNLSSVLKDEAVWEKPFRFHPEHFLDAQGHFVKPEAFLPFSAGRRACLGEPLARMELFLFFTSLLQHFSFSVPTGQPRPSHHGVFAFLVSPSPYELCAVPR
Cytochrome P450 2C9 (Homo sapiens), sequence (P11712 whole entry, looked up): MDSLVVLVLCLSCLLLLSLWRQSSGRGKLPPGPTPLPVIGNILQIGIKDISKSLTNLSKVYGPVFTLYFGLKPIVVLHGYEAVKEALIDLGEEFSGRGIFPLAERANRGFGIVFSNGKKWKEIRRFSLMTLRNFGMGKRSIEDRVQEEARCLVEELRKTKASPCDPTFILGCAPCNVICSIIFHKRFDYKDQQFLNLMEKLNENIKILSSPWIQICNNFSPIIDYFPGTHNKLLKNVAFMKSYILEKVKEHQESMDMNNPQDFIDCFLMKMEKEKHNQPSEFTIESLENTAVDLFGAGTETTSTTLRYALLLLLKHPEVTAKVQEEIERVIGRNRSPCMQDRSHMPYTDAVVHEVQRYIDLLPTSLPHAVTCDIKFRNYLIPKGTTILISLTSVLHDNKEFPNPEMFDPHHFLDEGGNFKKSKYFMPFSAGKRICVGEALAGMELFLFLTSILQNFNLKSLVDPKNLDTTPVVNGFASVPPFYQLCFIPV

In the case of `CC1=C2C[C@H]3OC(=O)[C@H](O)[C@@]4(O)[C@@H](C)[C@@H](O)[C@H](O)C([C@@]2(C)[C@H](O)[C@@H](O)C1)[C@@]34C` (some centres not stated), the Potency result in test [1] is “inactive”.
For `C/C(=C\C(=O)C(C)C1CCC2C3=C(CCC21C)C1(C)CCC(=O)C(C)(C)C1(O)CC3)C(C)(C)O` (configuration not stated), the Potency result in test [1] was “inactive”.
Turning to `COc1cc(C)c(C(=O)OC2C(C)OC(OC3CCC(C)C4C3C=C(C)C3/C(C)=C\CC/C(C)=C/C5(C)C=C(C(=O)O)C(C)CC56OC(=O)/C(=C(\O)C34C)C6=O)C(O)C2O)c(OC)c1` (configuration not stated), in test [1], the Potency entry is “inactive”.
On to `CC[C@@H]1C(=O)O[C@]23C=C[C@@H]4C(C(=O)OC)=CO[C@H](O[C@@H]12)[C@@H]43`, for which the Potency result in test [1] is “inactive”.
Regarding `C/C=C/C=C/C=C/C(=O)O[C@@H]1C=C(CO)[C@](O)(CO)[C@@]2(C)CCCC(C)(C)[C@H]12`, in test [1], the Potency result is “inactive”.
Same read-out and setting: for `COc1cc(O)cc2c1C(=O)OC(C)CCCCCCC2` (configuration not stated) the value was “inactive”.
In the case of `C[C@@H]1O[C@@H](O[C@H]2[C@H](OC(=O)[C@]34CCC(C)(C)C[C@H]3C3=CCC5[C@@]6(C)CC[C@H](O[C@@H]7O[C@H](CO[C@@H]8OC[C@H](O)[C@H](O)[C@H]8O)[C@@H](O)[C@H](O)[C@H]7O)C(C)(C)C6CC[C@@]5(C)[C@]3(C)C[C@H]4O)OC[C@@H](O)[C@@H]2O)[C@H](O)[C@H](O[C@@H]2OC[C@](O)(CO)[C@H]2O)[C@H]1O[C@@H]1OC[C@H](O)[C@H](O[C@@H]2OC[C@@H](O)[C@H](O)[C@H]2O)[C@H]1O` (some centres not stated), in test [1], the activity change, negative = inhibition was 2.98% [at 12.4 µM].
On to `C/C=C(\C)C(=O)OC1C(C)C2(O)C3C=C(C)C(=O)C3CC(CO)=CC2C2C(C)(C)C12OC(C)=O` (configuration not stated), for which the Potency entry in test [1] was “inactive”.
With `CC(=O)O[C@@H]1CC2C(C)(C)C(=O)C=C[C@]2(C)C2CC[C@]3(C)C(=CC(=O)[C@@H]3c3ccoc3)[C@@]21C` (some centres not stated), the Potency result in test [1] is “inactive”.
As for `CC(O)C(=O)/C=C/C=C/C(=O)OC1C=C2COC(=O)C2(O)C2(C)CCCC(C)(C)C12` (configuration not stated), the Potency entry in test [1] was “inactive”.
On the same count and under the same terms, for `COc1ccc(C2COc3cc(O)ccc3C2)c(O)c1OC` (configuration not stated) the value was “inactive”; for `O=C1OC(c2ccc(O)cc2)C(O)=C1Cc1ccccc1` (configuration not stated), “inactive”.
As for `CC(=O)OC1CC2C(C)(C)C(=O)C=CC2(C)C2CC(=O)C3=C(CCC3C3=CC(O)OC3=O)C12C` (configuration not stated), the Potency result in test [1] was “inactive”.
Turning to `COC(=O)[C@H](c1ccccc1Cl)N1CCC2SC(=O)C=C2C1` (some centres not stated), the Potency entry in test [1] was “inactive”.
Regarding `C=C[C@]1(C)C[C@@H](OC(=O)CSC2C[C@H]3CC[C@@H](C2)N3C)[C@]2(C)[C@H](C)CC[C@]3(CCC(=O)[C@H]32)[C@@H](C)[C@@H]1O` (some centres not stated), the Potency entry in test [1] is “inactive”.
For the compound `CCC(C)/C=C(C)/C=C/C1=CC2=CC(=O)C(C)(O)C(OC(C)=O)C2CO1` (configuration not stated), the Potency result in test [1] is “inactive”.
Turning to `C/C=C(\C)C(=O)OC1CC2C(CC=C3CC(OC4CC(OC)C(OC5CC(OC)C(OC6CC(OC)C(OC7CC(OC)C(OC8CC(OC)C(OC9OC(CO)C(O)C(O)C9O)C(C)O8)C(C)O7)C(C)O6)C(C)O5)C(C)O4)CCC32C)C2(O)CCC(C(C)=O)C12C` (configuration not stated), in test [1], the activity change, negative = inhibition was 0.354% [at 12.4 µM].
Turning to `C=C1C(=O)OC2CC(COC(=O)C(C)C)=C(C(C)CCCOC(C)=O)[C@@H](OC(C)=O)C12` (some centres not stated), the Potency entry in test [1] was “inactive”.
Consider `CC(=O)NC1C(OC2CCC3(C)C(CCC4(C)C3CC=C3C5CC(C)(C)CCC5(C(=O)O)C(O)CC34C)C2(C)C)OC(CO)C(O)C1O` (configuration not stated), for which, in test [1], the Potency entry is “inactive”.
Take `C/C=C/C=C/C(=O)OC1CC/C=C/C(O)C(O)C(CCC)OC1=O` (configuration not stated): the Potency result in test [1] was “inactive”.
For the compound `C=C1C(=O)O[C@@H]2C[C@]3(C)[C@@H](CCC(C)=O)[C@@H]3C[C@H]12`, in test [1], the Potency result is “inactive”.
Turning to `CCC(C)/C=C(C)/C=C/C(=O)C1CCC(O)C(C)(O)C1=O` (configuration not stated), the Potency result in test [1] was “inactive”.
For the compound `CCCC(C(=O)O)c1c(C)nc2ccc(Cl)cc2c1-c1ccccc1` (configuration not stated), the Potency result in test [1], in test [2], in test [4] and in test [5] was “inactive” each time. Besides, the Potency in test [3] was 21.3 µM (active).
For the compound `CNc1nc(Nc2cn(C(C)(C)C#N)nc2C)ncc1C(F)(F)F`, the Potency entry in test [1], in test [2], in test [4] and in test [5] was “inactive” in each case. Also, the Potency in test [3] was 7.56 µM (active).
As to `C[C@@H](c1ccccc1)N(C(N)=NC#N)c1cccc2ncccc12`, the Potency entry in test [1], in test [2], in test [4] and in test [5] was “inactive” each time. The Potency in test [3] was 10.7 µM (active).
`Cc1cn(C[C@H](N)C(=O)O)c(=O)n(Cc2ccsc2C(=O)O)c1=O`: the Potency result in test [1], in test [2], in test [3], in test [4] and in test [5] was “inactive” in each case.
In the case of `COc1ccccc1Oc1c(NS(=O)(=O)c2ccc(C)cn2)nc(-c2ccncc2)nc1OC`, the Potency result in test [1], in test [2], in test [4] and in test [5] was “inactive” throughout. Besides, the Potency in test [3] is 26.8 µM (active).
In the case of `CC(C(=O)Nc1cc(C#N)ccc1CCCC(=O)O)c1ccc(F)c2ccccc12` (configuration not stated), the Potency entry in test [1], in test [2], in test [4] and in test [5] was “inactive” throughout. In addition, the Potency in test [3] is 0.536 µM (active).
With `CCC(C)C(N)C(=O)NCCN1CCOCC1` (configuration not stated), the Potency entry in test [1], in test [2], in test [3], in test [4] and in test [5] was “inactive” each time.
`Cc1nc2ccccc2c(-c2ccc3c4c(ccnc24)CCO3)c1[C@H](OC(C)(C)C)C(=O)O`: the Potency result in test [1], in test [2], in test [3], in test [4] and in test [5] was “inactive” in each case.
On to `CCCC(=O)Nc1cccc(NC(=O)c2ccccc2Br)c1`, for which the Potency result in test [1], in test [2], in test [3], in test [4] and in test [5] was “inactive” in each case.
Take `CNC(=O)c1ccc2c(c1)CCO[C@H]2CCN1CCN(c2ccc(C(N)=O)cc2)CC1`: the Potency result in test [1], in test [2], in test [3], in test [4] and in test [5] was “inactive” each time.
With `CCOC(=O)CSc1nc2c(sc3ccccc32)c(=O)n1CCCN1CCCC1`, the Potency result in test [1], in test [4] and in test [5] was “inactive” throughout. For the same compound, the figures for the Potency in test [2] and in test [3] were 0.849 µM (active) and 13.5 µM (active), respectively.
With `c1ccc2c(Nc3nnc(-c4ccncc4)s3)cccc2c1`, the Potency result in test [1], in test [2], in test [4] and in test [5] was “inactive” in each case. In test [3], the Potency is 6.01 µM (active).
`COC(=O)C(CC1CCCC1)c1ccc(S(C)(=O)=O)cc1` (configuration not stated): the Potency result in test [1], in test [4] and in test [5] was “inactive” each time. Also, the Potency in test [2] was 12 µM (active); in test [3], 4.77 µM (active).
Regarding `CN1CCN(c2nc(-c3ccc(C(=O)NC4(C(=O)NCC#N)CCCCC4)cc3)cs2)CC1`, the Potency entry in test [1], in test [2], in test [4] and in test [5] was “inactive” each time. In test [3], the Potency was 12 µM (active).
Turning to `N#Cc1cc(-c2n[nH]c(-c3ccncc3)n2)ccn1`, the Potency result in test [1], in test [2], in test [4] and in test [5] was “inactive” each time. The Potency in test [3] is 1.51 µM (active).
Regarding `Nc1c(-c2ccccc2)nc(Cl)c2c(O)n[nH]c(=O)c12`, the Potency result in test [1], in test [2], in test [4] and in test [5] was “inactive” throughout. The Potency in test [3] is 10.7 µM (active).
